# Test results reported in the supplement of paper PMC6555819.
# Tested on: VDR:RXRa (NR concentration 270 nM, RXRa partner concentration 90 nM)
# Assay: PBM binding z-score (relative to random genomic background probes); higher = stronger binding; sequences stand for … in GC…GCGATTGACAGCGTAGAATGAAGG
# Experimental: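 Protein-binding microarray (Agilent 4x180K custom design, double-stranded 60-nt probes: 5' GC cap, 34-nt variable region, 24-nt constant primer region; full probe sequence given). Purified or IVT nuclear receptor:RXRα heterodimers (3:1 NR:RXRα, mostly 270:90 nM) or homodimers were incubated for 1 h in PBS with 2% milk and no ligand, then detected with Alexa488 antibodies. Fluorescence from o1-orientation probes (~5 replicates averaged) was converted to z-scores against 500 random hg19 background probes. Variable regions are seed direct-repeat (DR0–DR5) sites, all their single-nucleotide variants and half-site ablations.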
row,Sequence,PBM binding z-score
1,CGTCCAAGGTCATAGGACGTCAGTGAAGACAGAT,4.13
2,CCAGACAGGTGAGAAGGTAACTCAACCTCGATTA,0.0485
3,AGAATGAGGTTAAGATCAGGGAGACAGAATACAT,1.24
4,GTACCAAGGTGAATAGGTCATTGATGAGTAGGCG,2.24
5,CCTATTTGGTCAGGAGGTCACACACCGGATATGA,4.05
6,ATCTCTAGGTAACCAAGTTCAGTTAATGCCGAAC,4.33
7,AGAATGAGGTTACCACAGATCAGGGAAACGCTTG,1.23
8,CGAACTAGGTCAAAGACAGTGAATCTCCGCACGC,1.36
9,CGAACGAGGGTATGAGTTGATAGCAAATGCCGAT,-0.175
10,AGAACGAAGGCACGCTGAGTTGATAGCAGAGTAG,-0.487
11,GCTACTAGGTCAACTGATGGTCAGCTAAAGCTCG,1.79
12,TCATATAGGTAAAGGTGCAAGTCGAACGATATGA,0.567
13,TAGCCTAGGTCATGCGGACCAGTATAGTGTCGGC,1.99
14,CGAACTAGGTCATCCAGGACAGTGAGTACATTGA,5.02
15,TAGCCTAGGTCATGGGCCAGGATACCACGCGAAC,1.97
16,GCGACTGGGGCATCAGCAGGTTGCCATAACTTAA,-0.532
17,GCTCGCAGGCCATTTGGGTCACTCAATGACGGGC,0.783
18,CCTATTAGTTGTCCATAAGGGCAACCGAAGCTCG,0.958
19,TCTATTAGTTGATTAGAGCAACCGAAACAGCGGA,0.404
20,CCTAGCAGGCCAAACTGGGTCACTCAAGGCTTGA,0.616

row,Sequence,PBM binding z-score
1,TCATATAGGGAAAAGGTGAAAGTCGGTGTGGTAA,1.29
2,ACAGACAGGTGATGAAGATAACTCAGGCTATCAT,-0.422
3,CAAACTAGGTCAAAGGTTAAAGTCGAGCCAACCA,4.87
4,ACAGACAGGTGAGTGAAGGGAACTCAGCTGGACG,-0.408
5,CGTCCAAGGTCAGCAGGTCAGTGAGAGCGACGTG,4.04
6,GCTAGTTGGTCAGTAAAAGGCCACACACCGGTCG,-0.219
7,AGAATAAGGTTACCAAAGATCAGGGAAACGCTTG,0.872
8,CCGACTGGGGCAGAAAGGTTACCCTACCATCCGG,0.717
9,GCTATTATTTGAAAGGGCAACCGAATGATTCTCG,0.646
10,TCAGAAAGGTGAAGGTAACTCAGGTACGCAGTCG,1.35
11,ACAGACAGGTGATGAAGGTATCTCAGGCTATCAT,-0.0743
12,CCTACTGGGGCAGAAAGGTTACCATACCATCCGG,0.923
13,CCTCGGAGGACAACAGGAGGTTAGAGCTGCCAGA,-0.265
14,GATACAGGGTCAGCTAGACGCCAGAGTATGGAAA,2.29
15,TCTTGTAGATCTGCAGGTTAAGAAAGCTGGCCAA,0.239
16,ACTAGTTGGTCAGCTGAGGTCACACATAATTCGG,4.49
17,AATACAGGGTCACTAGGCCAGAGTTGGTACGAAT,4.26
18,CAAACTAGGTCAAGGTCAAAGCCGGTTTGTGCCA,4.95
19,GCTTACGGTTCAAAGGTTATAGCATGAATAGAAT,4.41
20,TCTAGCAGGCCAGAGGGTCTCTCAAGAGGTACGG,-0.687
